The source of these data is ChEMBL document CHEMBL1961873, “Compounds: GSK PKIS; Assays: Nanosyn kinase panel” (2012).

As usually defined, the inhibition is the relative decrease from the control value, in per cent.

SMILES strings stand for the structures. “And” between values parts separate entries of the source, which are not always exact repeats. Equal entries are not always repeated.

For assay [1], the system named is Proto-oncogene tyrosine-protein kinase receptor Ret (Homo sapiens), P07949 [Y791F]. To be noted: at 1 µM.
For assay [2], the target named is Macrophage-stimulating protein receptor (Homo sapiens) (UniProt Q04912). The note with it: at 0.1 µM.
For assay [3] the target is unchanged. To be noted: at 1 µM.
Assay [4] deals with Proto-oncogene tyrosine-protein kinase ROS (Homo sapiens) (UniProt P08922). To be noted: at 0.1 µM.
For assay [5] the target is unchanged. To be noted: at 1 µM.
Assay [6] concerns the target Proto-oncogene tyrosine-protein kinase Src (Homo sapiens) (UniProt P12931). The note with it: at 0.1 µM.
Assay [7] shares this target. The note with it: at 1 µM.
For assay [8], the target named is Tyrosine-protein kinase Srms (Homo sapiens) (UniProt Q9H3Y6). To be noted: at 0.1 µM.
Assay [9] shares this target. To be noted: at 1 µM.
The target of assay [10] is Tyrosine-protein kinase SYK (Homo sapiens) (UniProt P43405). To be noted: at 0.1 µM.
Assay [11] has the same target. To be noted: at 1 µM.
For assay [12], the target named is T1, Tyrosine-protein kinase Tec (Homo sapiens) (UniProt P42680).
T1 sequence (whole entry): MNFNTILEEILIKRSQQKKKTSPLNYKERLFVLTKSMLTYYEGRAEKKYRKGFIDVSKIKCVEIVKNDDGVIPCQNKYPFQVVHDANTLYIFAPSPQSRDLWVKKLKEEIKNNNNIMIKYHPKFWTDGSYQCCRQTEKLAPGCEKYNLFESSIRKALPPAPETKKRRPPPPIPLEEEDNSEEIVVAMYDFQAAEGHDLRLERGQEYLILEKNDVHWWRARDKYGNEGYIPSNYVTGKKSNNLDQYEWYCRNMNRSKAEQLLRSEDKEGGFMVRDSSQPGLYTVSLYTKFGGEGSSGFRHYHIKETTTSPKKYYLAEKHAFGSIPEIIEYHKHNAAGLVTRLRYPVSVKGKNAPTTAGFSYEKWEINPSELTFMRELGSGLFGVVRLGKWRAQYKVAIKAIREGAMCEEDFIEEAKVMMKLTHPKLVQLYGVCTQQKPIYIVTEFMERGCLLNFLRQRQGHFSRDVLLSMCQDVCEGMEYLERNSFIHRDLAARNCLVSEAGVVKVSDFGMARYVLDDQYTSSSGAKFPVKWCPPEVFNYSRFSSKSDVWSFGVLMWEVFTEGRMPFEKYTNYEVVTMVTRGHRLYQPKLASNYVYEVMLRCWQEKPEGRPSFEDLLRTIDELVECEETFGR
To be noted: at 0.1 µM.

The target of assay [13] is T1, Tyrosine-protein kinase Tec (Homo sapiens). The note with it: at 1 µM.
Assay [14] addresses Angiopoietin-1 receptor (Homo sapiens) (UniProt Q02763). To be noted: at 0.1 µM.
The target is the same in assay [15]. To be noted: at 1 µM.
For assay [16], the target named is T2, Non-receptor tyrosine-protein kinase TNK1 (Homo sapiens) (UniProt Q13470).
T2 sequence (whole entry): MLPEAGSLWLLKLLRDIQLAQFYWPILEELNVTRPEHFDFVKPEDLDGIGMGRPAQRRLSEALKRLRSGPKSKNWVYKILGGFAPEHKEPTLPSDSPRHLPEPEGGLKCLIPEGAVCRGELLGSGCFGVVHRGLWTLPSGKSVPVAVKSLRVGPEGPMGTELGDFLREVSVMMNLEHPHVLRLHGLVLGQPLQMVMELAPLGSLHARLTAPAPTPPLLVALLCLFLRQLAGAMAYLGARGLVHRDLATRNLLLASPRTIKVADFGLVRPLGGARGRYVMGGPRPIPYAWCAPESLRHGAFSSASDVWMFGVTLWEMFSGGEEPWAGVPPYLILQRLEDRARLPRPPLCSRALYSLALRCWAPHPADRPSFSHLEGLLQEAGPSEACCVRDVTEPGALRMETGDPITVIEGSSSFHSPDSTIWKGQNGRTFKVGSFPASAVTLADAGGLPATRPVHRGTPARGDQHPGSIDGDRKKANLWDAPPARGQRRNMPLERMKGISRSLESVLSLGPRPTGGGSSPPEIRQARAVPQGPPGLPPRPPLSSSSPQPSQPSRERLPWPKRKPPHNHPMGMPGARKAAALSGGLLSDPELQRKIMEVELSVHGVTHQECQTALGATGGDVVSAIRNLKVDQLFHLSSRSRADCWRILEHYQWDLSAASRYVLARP
The note with it: at 0.1 µM.

In assay [17] the target is T2, Non-receptor tyrosine-protein kinase TNK1 (Homo sapiens). The note with it: at 1 µM.
Assay [18] has as its target Activated CDC42 kinase 1 (Homo sapiens) (UniProt Q07912). To be noted: at 0.1 µM.
Assay [19] shares this target. To be noted: at 1 µM.
Assay [20] concerns the target High affinity nerve growth factor receptor (Homo sapiens) (UniProt P04629). To be noted: at 0.1 µM.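 Further: each value is a mean of replicate percent inhibition readings against TRKA kinase.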

Macrophage-stimulating protein receptor (Homo sapiens), sequence (Q04912 25-304 limits assumed): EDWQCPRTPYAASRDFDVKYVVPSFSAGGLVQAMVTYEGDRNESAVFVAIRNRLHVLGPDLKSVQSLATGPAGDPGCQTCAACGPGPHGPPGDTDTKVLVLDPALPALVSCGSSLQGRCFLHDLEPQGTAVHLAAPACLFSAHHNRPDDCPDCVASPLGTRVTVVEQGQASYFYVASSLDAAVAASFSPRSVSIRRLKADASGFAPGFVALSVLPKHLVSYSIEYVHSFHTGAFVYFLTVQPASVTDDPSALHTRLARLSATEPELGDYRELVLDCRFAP
Macrophage-stimulating protein receptor (Homo sapiens), sequence (Q04912 310-1400 limits assumed): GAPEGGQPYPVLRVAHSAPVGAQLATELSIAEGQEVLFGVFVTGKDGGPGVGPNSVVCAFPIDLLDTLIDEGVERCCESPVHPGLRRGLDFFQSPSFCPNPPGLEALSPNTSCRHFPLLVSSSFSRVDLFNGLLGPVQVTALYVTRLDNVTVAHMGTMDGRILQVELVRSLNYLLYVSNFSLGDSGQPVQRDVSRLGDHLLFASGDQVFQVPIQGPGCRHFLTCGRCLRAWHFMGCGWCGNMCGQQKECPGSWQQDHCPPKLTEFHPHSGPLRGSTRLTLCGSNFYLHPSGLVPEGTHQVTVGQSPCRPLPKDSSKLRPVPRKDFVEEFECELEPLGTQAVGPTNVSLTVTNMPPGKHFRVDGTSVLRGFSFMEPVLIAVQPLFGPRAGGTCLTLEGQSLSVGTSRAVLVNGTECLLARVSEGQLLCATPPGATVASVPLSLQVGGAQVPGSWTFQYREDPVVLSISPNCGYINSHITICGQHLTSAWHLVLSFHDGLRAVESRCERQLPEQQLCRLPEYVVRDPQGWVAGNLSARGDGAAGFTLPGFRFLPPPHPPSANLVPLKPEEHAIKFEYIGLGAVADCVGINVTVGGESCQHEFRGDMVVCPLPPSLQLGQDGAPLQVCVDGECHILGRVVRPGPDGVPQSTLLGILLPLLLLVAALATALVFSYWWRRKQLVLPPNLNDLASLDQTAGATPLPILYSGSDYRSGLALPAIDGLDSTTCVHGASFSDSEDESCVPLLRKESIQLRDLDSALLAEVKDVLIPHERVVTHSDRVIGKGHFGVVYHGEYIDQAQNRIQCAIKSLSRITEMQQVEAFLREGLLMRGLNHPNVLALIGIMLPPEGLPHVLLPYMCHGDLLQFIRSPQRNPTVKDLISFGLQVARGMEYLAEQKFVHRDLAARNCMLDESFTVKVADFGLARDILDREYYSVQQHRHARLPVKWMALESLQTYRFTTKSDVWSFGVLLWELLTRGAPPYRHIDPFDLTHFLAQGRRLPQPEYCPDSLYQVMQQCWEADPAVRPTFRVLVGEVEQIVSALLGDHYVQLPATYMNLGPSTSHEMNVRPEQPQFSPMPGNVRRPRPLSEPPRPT
Proto-oncogene tyrosine-protein kinase receptor Ret (Homo sapiens), P07949 [Y791F], sequence (P07949 whole entry Y791F): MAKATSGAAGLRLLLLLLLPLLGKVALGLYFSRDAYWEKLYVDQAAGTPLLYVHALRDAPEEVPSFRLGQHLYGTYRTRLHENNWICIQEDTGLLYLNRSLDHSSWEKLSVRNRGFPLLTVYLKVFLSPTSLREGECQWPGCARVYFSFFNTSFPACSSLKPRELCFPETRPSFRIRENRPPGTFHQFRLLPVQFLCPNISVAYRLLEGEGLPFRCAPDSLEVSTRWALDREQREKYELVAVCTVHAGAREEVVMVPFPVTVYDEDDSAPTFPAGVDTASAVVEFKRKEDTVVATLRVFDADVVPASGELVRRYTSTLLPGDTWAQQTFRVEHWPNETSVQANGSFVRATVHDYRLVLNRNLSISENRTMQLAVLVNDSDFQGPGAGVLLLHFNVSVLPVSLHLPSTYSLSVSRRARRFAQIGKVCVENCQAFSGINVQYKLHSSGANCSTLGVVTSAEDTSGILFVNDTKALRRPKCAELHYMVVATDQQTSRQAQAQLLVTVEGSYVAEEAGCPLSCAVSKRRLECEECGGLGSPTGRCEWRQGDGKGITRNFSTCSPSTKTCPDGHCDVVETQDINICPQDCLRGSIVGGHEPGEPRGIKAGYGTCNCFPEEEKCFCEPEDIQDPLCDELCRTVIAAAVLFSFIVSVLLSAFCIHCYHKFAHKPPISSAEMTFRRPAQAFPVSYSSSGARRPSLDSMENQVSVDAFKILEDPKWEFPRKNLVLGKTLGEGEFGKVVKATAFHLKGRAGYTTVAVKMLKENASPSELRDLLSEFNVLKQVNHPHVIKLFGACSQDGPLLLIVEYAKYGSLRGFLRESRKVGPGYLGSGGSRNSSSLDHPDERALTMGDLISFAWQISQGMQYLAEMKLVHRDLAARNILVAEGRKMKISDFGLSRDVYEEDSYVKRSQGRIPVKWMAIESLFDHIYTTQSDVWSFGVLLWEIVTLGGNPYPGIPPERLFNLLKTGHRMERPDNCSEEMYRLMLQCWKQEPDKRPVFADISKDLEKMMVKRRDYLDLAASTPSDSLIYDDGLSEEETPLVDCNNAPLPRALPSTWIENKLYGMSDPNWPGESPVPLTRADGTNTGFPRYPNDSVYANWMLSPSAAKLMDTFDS
Tyrosine-protein kinase Srms (Homo sapiens), sequence (Q9H3Y6 whole entry): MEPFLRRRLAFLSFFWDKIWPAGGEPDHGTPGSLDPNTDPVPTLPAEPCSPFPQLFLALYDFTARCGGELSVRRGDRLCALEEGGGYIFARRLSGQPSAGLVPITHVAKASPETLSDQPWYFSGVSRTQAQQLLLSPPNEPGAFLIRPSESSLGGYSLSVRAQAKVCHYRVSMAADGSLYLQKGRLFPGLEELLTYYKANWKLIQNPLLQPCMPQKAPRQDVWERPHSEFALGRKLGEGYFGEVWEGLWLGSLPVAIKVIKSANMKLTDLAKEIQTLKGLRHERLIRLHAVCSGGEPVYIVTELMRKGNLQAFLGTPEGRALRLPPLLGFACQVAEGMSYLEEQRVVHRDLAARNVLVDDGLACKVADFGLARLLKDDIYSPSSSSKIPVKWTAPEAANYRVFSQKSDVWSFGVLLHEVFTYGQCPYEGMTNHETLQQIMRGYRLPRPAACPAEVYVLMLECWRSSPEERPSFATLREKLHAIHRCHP
Angiopoietin-1 receptor (Homo sapiens), sequence (Q02763 whole entry): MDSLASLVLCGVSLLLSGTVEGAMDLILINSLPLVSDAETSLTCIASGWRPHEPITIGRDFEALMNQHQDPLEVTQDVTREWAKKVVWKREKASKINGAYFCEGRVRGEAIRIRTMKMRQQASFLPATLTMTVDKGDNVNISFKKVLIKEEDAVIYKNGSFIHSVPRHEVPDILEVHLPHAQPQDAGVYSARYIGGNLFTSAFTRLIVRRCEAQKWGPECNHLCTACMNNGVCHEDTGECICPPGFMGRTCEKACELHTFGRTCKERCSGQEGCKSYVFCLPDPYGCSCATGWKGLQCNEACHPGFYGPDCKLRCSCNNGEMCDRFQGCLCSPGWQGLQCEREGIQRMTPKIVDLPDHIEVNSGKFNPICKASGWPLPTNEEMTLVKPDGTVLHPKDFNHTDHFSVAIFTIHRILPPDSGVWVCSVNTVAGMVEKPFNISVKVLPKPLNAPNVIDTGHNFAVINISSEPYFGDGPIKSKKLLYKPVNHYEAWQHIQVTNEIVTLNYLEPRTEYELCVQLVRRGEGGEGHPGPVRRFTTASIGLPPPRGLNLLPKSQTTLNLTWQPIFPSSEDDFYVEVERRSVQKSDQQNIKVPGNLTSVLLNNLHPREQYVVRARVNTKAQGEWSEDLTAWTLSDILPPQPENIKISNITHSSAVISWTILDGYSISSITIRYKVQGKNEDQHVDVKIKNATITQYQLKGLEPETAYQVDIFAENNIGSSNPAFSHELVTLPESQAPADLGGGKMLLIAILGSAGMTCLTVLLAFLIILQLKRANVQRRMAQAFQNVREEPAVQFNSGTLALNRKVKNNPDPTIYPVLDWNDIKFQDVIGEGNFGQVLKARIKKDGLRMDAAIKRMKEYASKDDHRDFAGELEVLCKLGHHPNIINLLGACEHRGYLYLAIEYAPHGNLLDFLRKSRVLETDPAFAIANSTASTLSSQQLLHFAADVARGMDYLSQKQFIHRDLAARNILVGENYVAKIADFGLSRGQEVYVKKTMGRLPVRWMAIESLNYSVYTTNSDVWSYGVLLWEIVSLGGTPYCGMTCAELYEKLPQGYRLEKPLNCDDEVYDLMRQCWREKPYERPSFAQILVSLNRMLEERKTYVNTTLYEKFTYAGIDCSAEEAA
Proto-oncogene tyrosine-protein kinase Src (Homo sapiens), sequence (P12931 2-536 limits assumed): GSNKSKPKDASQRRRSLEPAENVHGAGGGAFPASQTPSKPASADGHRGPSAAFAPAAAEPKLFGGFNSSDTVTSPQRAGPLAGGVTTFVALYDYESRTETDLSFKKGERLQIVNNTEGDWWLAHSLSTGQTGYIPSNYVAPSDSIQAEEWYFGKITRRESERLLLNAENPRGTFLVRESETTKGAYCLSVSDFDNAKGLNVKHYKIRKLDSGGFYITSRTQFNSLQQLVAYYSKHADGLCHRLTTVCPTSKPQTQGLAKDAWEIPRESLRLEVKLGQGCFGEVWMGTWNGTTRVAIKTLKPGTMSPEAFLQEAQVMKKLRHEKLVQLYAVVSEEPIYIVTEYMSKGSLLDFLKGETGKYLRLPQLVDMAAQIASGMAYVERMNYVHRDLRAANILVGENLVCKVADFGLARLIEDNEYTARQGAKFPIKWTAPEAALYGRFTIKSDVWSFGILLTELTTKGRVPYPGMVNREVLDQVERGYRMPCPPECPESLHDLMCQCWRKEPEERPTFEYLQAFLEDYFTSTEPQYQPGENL

On to `NS(=O)(=O)c1cccc(N/C=C2\C(=O)Nc3ccccc32)c1`, for which the inhibition in assay [1] was 34.3%; in assay [2] it was -4.07%; in assay [3], 7.57%; in assay [4], 5.69%; in assay [5], 9.87%; in assay [6] it was 1.93%. For the same molecule, the inhibition in assay [7] is 12.9%; in assay [8], -0.1%; in assay [9] it was -1.56%; in [10], -6.93%; in [11], -1.66%; in [12], 4.94%. The inhibition in assay [13] was 7.41%; in assay [14] it was 4.12%; in [15] it was 8.33%; in assay [16] it was 3.06%; in [17], 5.85%; in assay [18] it was 0.36%. The inhibition was 1.26% in assay [19] and 4.69% in assay [20].

As to `CCn1c(-c2nonc2N)nc2cncc(C(=O)NCCNC)c21`, the inhibition in assay [1] was found to be 12.2%; in assay [2] it was 1.51%; in assay [3] it was 1.07%; in assay [4] it was 3.34%; in assay [5] it was 14%; in assay [6] it was 8.77%. Further, the inhibition is 6.62% in assay [7]; -2.48% in [8]; -2.36% in [9]; -1.48% in [10]; -6.01% in [11]; 2.57% in [12]. In addition, the inhibition in [13] was 4.27%; in [14], 5.54%; in [15], 7.24%; in assay [16], -0.07%; in [17], 8.48%; in [18], 2.67%. The inhibition in assay [19] was 2.15%; in assay [20] it was 1.96%.

Consider `O=C(O[C@H]1CN[C@H](C#Cc2cc3ncnc(Nc4ccc5c(cnn5Cc5ccccc5)c4)c3s2)C1)N1CCOCC1`, for which the inhibition in [1] was 8.34%; in assay [2], 0.29%; in assay [3], 2.37%; in [4], 1.38%; in assay [5] it was -0.29%; in assay [6], 0.01%. Besides, the inhibition in assay [7] was -0.98%; in assay [8] it was -0.4%; in assay [9], 2.01%; in [10], 0.27%; in assay [11], 0.67%; in assay [12] it was 2.33%. Further, the inhibition in [13] is 2.89%; in [14], 0.41%; in [15], 5.18%; in [16] it was 0.45%; in assay [17] it was 9.52%; in assay [18] it was -0.92%. The inhibition in assay [19] was -1.03%; in [20], -1.24%.

Turning to `Cc1ccc(-c2cc3c(NC(=O)C4CC4)ncnc3o2)cc1`, the inhibition is 12.9% in assay [1]; -0.25% in [2]; 11.4% in [3]; 11.1% in assay [4]; 16.3% in [5]; 1.85% in assay [6]. In addition, the inhibition in assay [7] was 24.4%; in assay [8], -1.85%; in [9], -5.36%; in assay [10] it was -5.27%; in assay [11] it was -1.6%; in assay [12], 5.2%. Besides, the inhibition in assay [13] was determined as 13.1%; in assay [14], 3.09%; in [15] it was 4.4%; in [16], 3.37%; in [17], 6.56%; in assay [18], 1.58%. The results for the inhibition in assay [19] and in assay [20] were 4.37% and 4.74%, respectively.

Regarding `Cc1cc(O)cc(C)c1/C=C/c1cncc(C(N)=O)c1`, the inhibition in assay [1] is 8.63%; in assay [2], 1.41%; in [3], 4.46%; in assay [4], 4.48%; in assay [5], 6.31%; in [6], 5.55%. Besides, the inhibition was 54.2% in assay [7]; 5.08% in [8]; 31.6% in assay [9]; -0.5% in [10]; 0.5% in assay [11]; 5.81% in assay [12]. The inhibition in [13] was 32.2%; in assay [14], 2.45%; in assay [15], 5.29%; in assay [16], 4.23%; in assay [17], 14.4%; in [18], 1.58%. For the same molecule, the inhibition in assay [19] amounted to 6.06%; in assay [20] it was 4.13%.

Consider `CS(=O)(=O)CCNCc1ccc(-c2ccc3ncnc(Nc4ccc(OCc5ccccc5)cc4)c3c2)o1`, for which the inhibition in [1] stood at 9.58%; in [2], 2.59%; in assay [3], 3.8%; in assay [4] it was 1.11%; in [5], 8.89%; in [6] it was 9.13%. For the same molecule, the inhibition in assay [7] is 12.5%; in [8], -0.68%; in assay [9] it was 2.59%; in [10], 1.7%; in assay [11] it was -0.71%; in [12], 1.49%. The inhibition came to 7.43% in assay [13]; 1.24% in assay [14]; 4.15% in assay [15]; 3.51% in [16]; 16.6% in assay [17]; 1.73% in assay [18]. Further, the inhibition in assay [19] stood at 2.69%; in [20], 1.91%.

Turning to `CN1CCC(C(=O)Nc2n[nH]c3nc(-c4ccc(O)cc4)c(Br)cc23)CC1`, the inhibition is 20.8% and 5.43% in assay [1]; -1.02% and 7.11% in assay [2]; 6.18% and 11.8% in assay [3]; 5.2% and 4.89% in assay [4]; 10.4% and 1.96% in assay [5]; 6.76% and 6.26% in [6]. For the same molecule, the inhibition in assay [7] was 9.87% and 8.29%; in [8], -2.12% and 1.04%; in [9], -1.75% and -1%; in [10], -0.18% and 0.92%; in [11], -0.04% and 0.42%; in [12], -1.21% and 2.96%. The inhibition in [13] was 1.24% and 2.96%; in assay [14], 3.01% and 5.98%; in [15], 7.84% and 7.69%; in assay [16], 3.57% and 0.52%; in [17], 6.51% and 6.06%; in assay [18], 0.92% and 0.24%. Further, the inhibition is 1.76% and 1.56% in assay [19]; 1.13% and 2.68% in [20].
